The results in this text go back to PubChem BioAssay AID743279 (National Center for Advancing Translational Sciences (NCATS), 2014).

Screen size: about 360,000 compounds; about 17,000 (4.7%) were called active. Not shown: some 5% with an inconclusive outcome. This excerpt belongs to a sample that is enriched for actives. A number with no mark means an inactive call. Rule as the data show it: active = activity change below about -50%; inconclusive = mostly about -30% to -49%; inactive = weaker than that.
% is scaled to controls: 0 for no effect and ±100 for the full control effect.

A short description of this test: qHTS for Inhibitors of Inflammasome Signaling: IL-1-beta AlphaLISA Primary Screen. The conditions noted are these: THP-1 LPS/ATP IL-1B secretion, 16 h; at 57.5 µM, hits give low values. In short, it runs like this:
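THP-1 cells pretreated 1 hr with compounds (up to 57.5 uM final), then stimulated with LPS (250 ng/mL final) plus ATP (1.25 mM final); secreted IL-1B measured by AlphaLISA after 16 hr, decreased signal indicating inhibition.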
On the technique in general: Quantitative high-throughput screening tests each substance at several concentrations.
Take `CSCCC(C(=O)NC(C)(C)C)n1c(-c2ccccc2)nc2ccccc21` (stereo not given): the activity change was 15.5%. With `COc1ccc(C(=O)N2CCCCC2c2cc(C(=O)Nc3ccc(F)c(Cl)c3)no2)cc1` (stereo not given) the figure was -4.59%. With `O=C(c1cnc(Cl)c(Cl)c1)N1CCN(S(=O)(=O)c2ccc(F)cc2)CC1` the figure was -12.3%; with `CCCCc1c(-c2ccc(Br)cc2)ncn1CCc1ccccc1OC`, -93.2% (active); with `CCOC(=O)/C(C#N)=C/c1cn(CCC(=O)O)nc1-c1ccc(Br)cc1`, 0%. With `CCOc1ccc2nc(N3CCCN(C(=O)Nc4ccccc4C)CC3)c(C#N)cc2c1` the figure was -14.3%; with `CCOC(=O)c1c(-c2ccccc2)oc2cc(Br)c(O)c(C=O)c12`, -98% (active). With `COc1ccc(C2SCCN2S(=O)(=O)c2ccccc2)cc1OC` (stereo not given), the activity change is -9.4%. Take `O=C(NC1CCCCC1)C(c1cc2ccccc2o1)n1c(=O)c(-c2ccco2)nc2ccccc21` (stereo not given): the activity change was -2.14%.

For the compound `CCCc1cc(=O)oc2c(C)c(OC(C)C(=O)NCC(O)c3ccccc3)ccc12` (stereo not given), the activity change is -14.8%. The same measure for `CC(=O)C1=CCC(c2ccccc2)N(S(=O)(=O)c2ccc(C)cc2)C1` (stereo not given): 0%; for `O=C(CN1C(=O)NC2(CCCCC2)C1=O)NCCc1c[nH]c2ccccc12`: 0%; for `Cc1nn(C(C)C(=O)NCCC2=CCCCC2)c(=O)c2nn(-c3ccccc3)c(C)c12` (stereo not given): 14.5%. The same measure for `Cc1cccc(C)c1NC(=O)CN1CCN(c2ccc(F)cc2)CC1`: 21.6%; for `NC(c1csc(NC(=O)Nc2cccc(C(F)(F)F)c2)n1)C1CCCCC1` (stereo not given): -111% (active); for `COc1cc(/C=N/O)cc(Br)c1OS(=O)(=O)c1ccc(C)cc1`: -4.12%. The same measure for `C=CCn1c(SCC(=O)c2ccc(Br)cc2)nnc1C(C)NC(=O)Cc1ccc(OC)cc1` (stereo not given): 18.8%; for `O=C(Nc1c(Br)cc2c(c1Br)Cc1cc([N+](=O)[O-])ccc1-2)C(Cl)Cl`: 39%; for `COc1ccc(C(=O)NCCNc2ccc([N+](=O)[O-])cn2)cc1`: 40.6%. In the case of `CC(=O)Nc1ccc(-c2csc(NC(=O)Nc3ccccc3)n2)cc1`, the activity change was -57.5% (active). Regarding `CN(Cc1ccccc1)C(=O)CCC1CCN(C(=O)c2ccco2)CC1`, the activity change is -7.63%.

As for `CCn1c(/C=C/c2ccc([N+](=O)[O-])o2)nc2ccccc2c1=O`, the activity change was -95.2% (active). With `CC(C)OCCCNC(=O)CN1C(=O)/C(=C/c2ccccc2F)Oc2ccccc21` the figure was 14.1%.

Consider `NS(=O)(=O)c1ccc(CCNc2nc(C(F)(F)F)nc3ccccc23)cc1`, for which the activity change was -29.6%. With `CS(=O)(=O)c1sc2nc(-c3ccccc3)cc(-c3ccccc3)c2c1N` the figure was -67.8% (active); with `Cc1c(O)c(C)c2c(c1O)C(=O)C[C@@H](c1ccccc1)O2`, 40.2%. The same measure for `COc1ccc(Cc2nnc(NC(=O)c3cc(OC)c(OC)c(OC)c3)s2)cc1OC`: 64.7%; for `CCCNC(=O)CCc1c(C)nc2c(c(C)nn2-c2ccccc2)c1C`: -2.57%.

As to `COc1ccc2ccccc2c1/C=N/NC(=O)c1cc(C)[nH]n1`, the activity change is 0%. Take `COc1cccc(-c2nn(-c3ccccc3)cc2/C=C(\C#N)C(=O)NCCCn2ccnc2)c1`: the activity change was -84% (active). On to `O=C(CCc1ccc(O)cc1)NN=Cc1cc(Br)ccc1O`, for which the activity change was 137%. The same measure for `C[C@H]1CN([C@@H](C)CO)C(=O)CCCn2cc(nn2)CO[C@@H]1CN(C)S(=O)(=O)c1ccc(-n2cccn2)cc1`: -21.5%.

Regarding `CSCCC(NC(=O)COc1ccccc1)C(=O)OCCOc1ccc(F)cc1` (stereo not given), the activity change is 5.31%. The same measure for `COc1ccccc1CNC(=O)COC(=O)CNS(=O)(=O)c1ccc(NC(C)=O)cc1`: 32.4%; for `O=C(N[C@@H](Cc1c[nH]c2ccccc12)C(=O)O)OCC1c2ccccc2-c2ccccc21`: 4.34%.

For the compound `CCC(C(=O)Nc1c(C)cccc1C)n1c(-c2cc(C)cs2)nc2ccccc21` (stereo not given), the activity change is -9.28%.

For the compound `COc1ccc(NC(=O)C(Br)C(C)C)cc1` (stereo not given), the activity change is -18.5%.

As to `CCCCNC(=O)C(C)N(CCN(C)C)C(=O)CCCCCN1C(=O)NC(c2ccc(Cl)cc2)C(C(=O)OCc2ccccc2)=C1C` (stereo not given), the activity change was -52.2% (active). With `O=C(Nc1ccc(Cl)cc1)Nc1ccc(C(=O)N2CCOCC2)cc1` the figure was -29.9%. With `CC(=O)Nc1ccc(C=CC(=O)c2ccc([N+](=O)[O-])cc2)cc1` the figure was 1.95%; with `Cc1cccc(-n2c(=O)c3c(C)c(C)sc3n(CC(N)=O)c2=O)c1`, 16.6%; with `CCc1ccc(NC(=O)C(=O)NNC(=O)c2cccs2)cc1`, -11.1%. The same measure for `Cc1nc(N2CCN(c3ccccn3)CC2)c2c(C)c(C(=O)Nc3ccc(F)c(Cl)c3)sc2n1`: -58.3% (active); for `Cc1cccc(N2CCN(C(=O)COCc3cc(-c4ccc5c(c4)OCO5)on3)CC2)c1C`: -0.251%.

For the compound `Cc1ccsc1/C=C1\SC(N2CCOCC2)=NC1=O`, the activity change was -26%. Regarding `CC(=O)c1ccc(NC(=O)c2sc3nc4n(c(=O)c3c2C)CCCCC4)cc1`, the activity change is -59.8% (active). With `CCN(/N=C/c1ccccc1)c1cc(=O)n(C)c(=O)[nH]1` the figure was 0%. The same measure for `CC(C)(C)N1C(=O)c2c(C(=O)OCc3ccccc3)[nH]c(-c3ccccc3)c2C1=O`: 11.9%; for `c1ccc2c(c1)nnn2-c1ccncc1`: -56.6% (active). The same measure for `CSCC[C@H](NC(=O)NCCc1ccc(F)cc1)C(=O)O`: 3.5%; for `O=C(NCCOc1ccccc1)c1ccccc1F`: -17.7%; for `O=C(O)c1ccccc1/C=N/Nc1ccc(S(=O)(=O)Nc2ccc(Cl)cc2)cc1[N+](=O)[O-]`: 12.8%. On to `CCOC(=O)[C@]12CCCC=C1N(CCC1=CCCCC1)C(=O)[C@H](CC(=O)N1CCN(C(=O)c3ccco3)CC1)C2`, for which the activity change was -5.52%. `Cn1cccc1/C=N/NC(=O)c1ccc(OC(F)(F)C(F)F)cc1`: the activity change is 81.3%.

Turning to `Nc1nc(Nc2ccccc2F)nc(NC2CCCCC2)c1[N+](=O)[O-]`, the activity change was -71.1% (active). The same measure for `O=C(CCNS(=O)(=O)c1ccccc1)NCCCc1ccccc1`: 14.3%; for `CNS(=O)(=O)c1cnccc1N1CCN(c2cccc(C)c2)CC1`: -2.21%. The same measure for `Cc1ccccc1-c1csc(C(O)c2cccc(Cl)c2)n1` (stereo not given): -11.7%; for `COC(=O)[C@]12CCCCC=C1N(Cc1ccccc1)C(=O)[C@H](CC(=O)NCc1ccc(C)o1)C2`: 42.5%.

Consider `Cc1nc(N)sc1-c1ccccc1`, for which the activity change is -26.3%. Turning to `C[C@H](O)[C@@H]1C(=O)N2CCc3ccc(N4CCOCC4)cc3[C@@H]2C[C@@H]1N(C)C(=O)C(C)(C)C`, the activity change was 0%. With `CCCCCOC(=O)c1ccc(N2C(=O)C3C4C=CC(C4)C3C2=O)cc1` (stereo not given), the activity change was -71.4% (active). The same measure for `CCCCc1ccc(S(=O)(=O)NC(=O)C2(C)CCN2C(=O)c2ccccc2)cc1` (stereo not given): 48.7%; for `CCOC(=O)C1=C(c2ccccc2)NC(=O)NC1c1cc(OC)c(OC)cc1OC` (stereo not given): -5.44%. With `COc1ccc2c(c1)CCCO[C@]21O[C@H](CCO)C[C@H](O)[C@H]1O` the figure was 24.3%; with `COc1ccc(C(C)(O)c2nc(-c3cc(F)cc(F)c3)cs2)cc1` (stereo not given), 42.9%; with `CCCc1nc2oc3c(=O)[nH]cnc3c2c2c1COC(C)(C)C2`, 17.7%. As for `CCn1c(SCC(=O)N2CCCC2=O)nc2ccccc21`, the activity change was -4.32%. The same measure for `CSCCC(NC(=O)COc1ccccc1)C(=O)N1CCN(c2cccc(C(F)(F)F)c2)CC1` (stereo not given): -61.8% (active). The same measure for `Cc1ccc2nc(-c3cccnc3)c(NC3CCCC3)n2c1`: -1.15%.

On to `CCN(C(=O)Nc1cccc2ccccc12)c1ccccc1`, for which the activity change is 12.7%.

With `COc1cc2c(cc1OC)C(Cc1cc(OC)c(OC)cc1[N+](=O)[O-])=NCC2`, the activity change is -58.9% (active). The same measure for `O=S1(=O)CC(N2CCN(CCO)CC2)CN1Cc1cn(Cc2ccc(Cl)cc2)nn1` (stereo not given): 0%; for `Cc1[nH]c2ccccc2c1C(=O)c1cc([C@H](NC(=O)OC(C)(C)C)C(C)C)sc1N`: -6.92%; for `Cc1ccc2cccc([N+](=O)[O-])c2n1`: 15%. As to `O=C(NCc1ccccn1)[C@@H]1CCCN1C(=O)[C@@H]1CCCN1C(=O)c1ccccc1`, the activity change was 0%.

As to `NC(=O)C1(Nc2ccc(-c3ccccc3)cc2)CCCC1`, the activity change is 3.69%.

Take `C=CC[n+]1c(-c2ccc(C)cc2)csc1NNC(=O)Nc1ccccc1`: the activity change was -79.2% (active). The same measure for `COc1cccc(/C=N/Nc2ccc(S(=O)(=O)Nc3ccccc3C(=O)O)cc2[N+](=O)[O-])c1O`: -5.79%; for `Cc1csc(SCC(=O)Nc2ccc(C)c(S(=O)(=O)N(C)C)c2)n1`: 42.7%; for `O=C(Cc1ccc([N+](=O)[O-])cc1)NCCS(=O)(=O)N1CCN(c2ccccc2)CC1`: 16.3%. The same measure for `COCCNc1nc(Nc2ccccc2Cl)c2sc(-c3ccccc3)cc2n1`: -12.6%. On to `COc1ccccc1OCc1ccc(C(=O)N2CCN(C)CC2)o1`, for which the activity change is 10.8%.

Regarding `O=C(N[C@@H](Cc1ccccc1)C(=O)OCc1ccccc1)c1nc[nH]c1C(=O)NC1CCNCC1`, the activity change is -10%. With `N#C/C(=C/c1ccc(-c2ccccc2[N+](=O)[O-])o1)C(=O)NCCN1CCCCC1` the figure was -54.1% (active); with `CCc1ccc(NC(=O)Nc2ccncc2)cc1`, -73.4% (active); with `CCCc1ccc(-c2csc(NC(=O)Cc3cccs3)n2)cc1`, 8.64%. With `Cc1cnc(NC(=O)C2CCCC2)s1` the figure was -15.9%; with `O=C(CCN1C(=O)c2ccccc2C1=O)NCCN1CCOCC1`, -5.01%. For the compound `CN(Cc1ccccc1F)c1cc2c(c3c1ccn3C)C1CCC2O1` (stereo not given), the activity change was 38.3%.
